In PubChem BioAssay:
Results filed as inconclusive are left out. Active and inactive are the calls of the source.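 Rule for the calls, unless noted: active = inhibition above the screen-wide mean plus 3 SD, about 51%; inactive = the rest.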

Experiments:
[1] = rapamycin-like changes in RPL19A-GFP expression – cell-based, S. cerevisiae, multiplex flow cytometry, primary screen (AID 1862; in the data active = percent of DMSO control GFP below about 86%;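 note: lower values mimic rapamycin by blocking the RPL19A rise seen in DMSO cells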); conditions: S. cerevisiae RPL19A-GFP strain, flow cytometry fluorescence, 3 h; at 10 µM; stronger effect = lower value
[2] = TOR pathway GLN3 branch reporter MEP2-GFP changes – S. cerevisiae, multiplex flow cytometry, primary screen (AID 1867;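 active = GFP response, as percent of the DMSO control, above the screen-wide mean plus 3 SD, about 139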;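 note: median GFP channel fluorescence of barcode-gated MEP2-GFP cells measured by flow cytometry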); conditions: S. cerevisiae MEP2-GFP strain, 3 h, at 10 µM, stronger effect = higher value, 100% means same as DMSO wells
[3] = TOR pathway RTG branch CIT2 reporter changes – S. cerevisiae, GFP fusion, multiplex flow cytometry, primary screen (AID 1870;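 active = percent response above a set limit, the screen-wide mean plus 3 SD, cut at about 130% in these data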;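 note: barcoded CIT2-GFP strain pooled with four other GFP strains with rapamycin as positive control; median GFP fluorescence per well over plate mean of DMSO wells so 100% = DMSO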); conditions: S. cerevisiae CIT2-GFP expression, 3 h, at 10 µM, stronger effect = higher value
[4] = TOR pathway LAP4-GFP level changes – S. cerevisiae, multiplex flow cytometry, primary screen (AID 1873;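 active = GFP signal, as percent of the solvent control, above the screen mean plus 3 SD, about 149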); conditions: S. cerevisiae LAP4-GFP expression, 3 h, at 10 µM, stronger effect = higher value
[5] = yeast AGP1-GFP level changes, GLN3 branch – cell-based, multiplex flow cytometry, S. cerevisiae, primary screen (AID 1887;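 active = GFP signal above the screen-wide mean plus 3 SD, that is over about 124.5% of the solvent control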;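 note: AGP1-GFP fusion strain of S. cerevisiae within a five-strain barcoded multiplex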); conditions: 3 h, at 10 µM, stronger effect = higher value
[6] = hit retest on RPL19A-GFP reporter strain – cell-based, S. cerevisiae, flow cytometry, cherry picks, mother/daughter gates, confirmation (AID 2270;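 active = GFP response below 50% of the DMSO control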); conditions: 3 h, at 10 µM, stronger effect = lower value, 100 = same GFP as DMSO wells
[7] = yeast TOR pathway reporter LAP4-GFP change – cell-based, cherry picks, flow cytometry, mother/daughter gates, confirmation (AID 2271;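 active = GFP response above 150% of the DMSO control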;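 note: ratio of sample to DMSO plate mean so 100% equals DMSO level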); conditions: S. cerevisiae LAP4-GFP strain, 3 h, at 10 µM, stronger effect = higher value, 100 means same as DMSO control
[8] = TOR pathway reporter MEP2-GFP, retest of hits – S. cerevisiae, flow cytometry GFP, cherry picks, confirmation (AID 2272;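 active = GFP response above 150% of the DMSO control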;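 note: ratio of well signal to plate DMSO mean so 100% equals DMSO level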); conditions: S. cerevisiae MEP2-GFP strain, 3 h, at 10 µM, stronger effect = higher value
[9] = TOR pathway CIT2 reporter hit retest – S. cerevisiae, GFP fusion, cherry picks, mother/daughter gates, confirmation (AID 2274;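 active = GFP response above 150% of the DMSO level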); conditions: S. cerevisiae CIT2-GFP strain, flow cytometry, 3 h, at 10 µM, stronger effect = higher value
[10] = reduced mouse 2C T cell binding to pMHC/ICAM-1 vesicles – MLPCN validation set, flow cytometry, LFA-1/ICAM-1 modulator project, pilot screen (AID 2523;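 active = response below a set limit, under 55% cells CD8-positive and vesicle-bound, and CD8 cells' 90th-percentile brightness under 279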;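 for vesicle binding response: mean PE anti-B7-1 fluorescence of CD8+ cells relative to row control; 100% = QL9-loaded vesicles with DMSO vehicle in the same plate row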); conditions: 2C mouse CD8+ T cells, at 7 µM, stronger effect = lower value; double positive events: measured here: CD8+/vesicle+ event percentage
[11] = target: Integrin beta-1 (Homo sapiens) + Integrin alpha-4 (Homo sapiens) (UniProt P13612+P05556); assay: alpha4beta1 integrin LIBS antibody binding reduction – U937 cells, HUTS-21 mAb, flow cytometry, validation set, VLA-4 allosteric modulator project, pilot screen (AID 2674;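 active = inhibition above 50%, about 3 SD of the validation set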;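 note: antibody binding induced by the VLA-4 ligand LDV present at three times its Kd; 0% = LDV ligand with antibody and no compound and 100% = antibody without LDV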); conditions: HUTS-21 LIBS mAb binding, at 6.7 µM, stronger effect = higher value, binding induced by LDV ligand
Sequence of Integrin beta-1 (Homo sapiens) + Integrin alpha-4 (Homo sapiens) (P05556 whole entry, looked up): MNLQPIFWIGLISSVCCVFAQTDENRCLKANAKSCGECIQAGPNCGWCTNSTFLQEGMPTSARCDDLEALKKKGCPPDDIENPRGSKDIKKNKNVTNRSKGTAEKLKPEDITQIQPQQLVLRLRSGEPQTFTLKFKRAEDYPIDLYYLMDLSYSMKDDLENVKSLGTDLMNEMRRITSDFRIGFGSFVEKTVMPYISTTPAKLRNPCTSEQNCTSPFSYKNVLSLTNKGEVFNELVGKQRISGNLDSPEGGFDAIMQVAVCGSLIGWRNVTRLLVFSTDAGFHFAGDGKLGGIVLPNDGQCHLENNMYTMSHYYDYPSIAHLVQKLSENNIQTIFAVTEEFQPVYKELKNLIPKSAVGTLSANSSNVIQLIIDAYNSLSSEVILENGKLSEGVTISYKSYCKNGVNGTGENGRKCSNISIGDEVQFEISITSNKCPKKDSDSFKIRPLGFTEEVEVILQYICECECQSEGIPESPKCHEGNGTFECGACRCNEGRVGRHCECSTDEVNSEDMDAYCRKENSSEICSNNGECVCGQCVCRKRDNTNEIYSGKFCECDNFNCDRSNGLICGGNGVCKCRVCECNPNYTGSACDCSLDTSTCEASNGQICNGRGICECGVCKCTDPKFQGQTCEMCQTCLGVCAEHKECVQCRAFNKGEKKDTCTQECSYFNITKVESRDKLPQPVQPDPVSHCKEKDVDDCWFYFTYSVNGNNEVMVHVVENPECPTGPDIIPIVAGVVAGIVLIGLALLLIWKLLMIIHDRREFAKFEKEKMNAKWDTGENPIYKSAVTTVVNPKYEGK
Sequence of Integrin beta-1 (Homo sapiens) + Integrin alpha-4 (Homo sapiens) (P13612 whole entry, looked up): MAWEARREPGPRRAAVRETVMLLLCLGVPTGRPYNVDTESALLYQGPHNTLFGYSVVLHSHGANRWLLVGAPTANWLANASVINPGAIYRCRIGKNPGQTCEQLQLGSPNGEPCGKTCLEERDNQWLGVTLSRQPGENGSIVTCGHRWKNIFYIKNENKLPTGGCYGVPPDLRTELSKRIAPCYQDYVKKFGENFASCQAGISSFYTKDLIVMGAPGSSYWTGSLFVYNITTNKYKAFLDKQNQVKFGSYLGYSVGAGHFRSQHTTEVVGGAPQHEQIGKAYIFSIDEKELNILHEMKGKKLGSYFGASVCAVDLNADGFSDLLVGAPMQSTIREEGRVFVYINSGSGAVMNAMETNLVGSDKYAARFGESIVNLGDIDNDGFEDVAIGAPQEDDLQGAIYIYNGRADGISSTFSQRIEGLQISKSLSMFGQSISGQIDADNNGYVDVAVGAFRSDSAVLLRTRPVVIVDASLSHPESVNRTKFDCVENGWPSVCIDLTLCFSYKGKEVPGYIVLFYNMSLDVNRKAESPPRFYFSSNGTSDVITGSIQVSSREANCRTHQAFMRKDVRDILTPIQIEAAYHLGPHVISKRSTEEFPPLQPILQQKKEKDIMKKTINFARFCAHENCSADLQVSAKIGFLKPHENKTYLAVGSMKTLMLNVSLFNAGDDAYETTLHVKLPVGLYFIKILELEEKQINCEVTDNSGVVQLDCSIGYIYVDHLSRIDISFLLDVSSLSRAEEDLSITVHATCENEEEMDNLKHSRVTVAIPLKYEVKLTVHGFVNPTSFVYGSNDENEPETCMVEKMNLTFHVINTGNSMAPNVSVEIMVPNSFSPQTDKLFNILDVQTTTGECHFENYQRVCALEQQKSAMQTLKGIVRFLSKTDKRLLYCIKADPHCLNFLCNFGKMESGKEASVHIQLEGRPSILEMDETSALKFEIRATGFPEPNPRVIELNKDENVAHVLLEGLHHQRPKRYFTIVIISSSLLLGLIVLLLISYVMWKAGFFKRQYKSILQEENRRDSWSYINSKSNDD

[12] = calorie-restriction mimetic ROS inhibitors, yeast – validation compound set, pilot screen (AID 2706;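 active = superoxide response below 65% of plate, a cut near 3 SD across the whole screen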;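 note: yeast exposed to compound for one week at 30 degrees C before staining; 100% = mean of all compound wells on the same plate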); conditions: S. cerevisiae aging, superoxide DHE fluorescence; at 10 µM; stronger effect = lower value
[13] = target: Beta-adrenergic receptor kinase 1 (Homo sapiens) (UniProt P25098); assay: GRK2 binders displacing RNA aptamer, biochemical, validation, human GRK2, bead flow cytometry (AID 488806;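 active = aptamer binding inhibition above 30%, about 3 SD of noise from non-fluorescent compounds; inactive = inhibition at or below 30%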); conditions: bead-bound GRK2, FAM-aptamer displacement, at 10 µM, stronger effect = higher value
Sequence of Beta-adrenergic receptor kinase 1 (Homo sapiens) (P25098 whole entry, looked up): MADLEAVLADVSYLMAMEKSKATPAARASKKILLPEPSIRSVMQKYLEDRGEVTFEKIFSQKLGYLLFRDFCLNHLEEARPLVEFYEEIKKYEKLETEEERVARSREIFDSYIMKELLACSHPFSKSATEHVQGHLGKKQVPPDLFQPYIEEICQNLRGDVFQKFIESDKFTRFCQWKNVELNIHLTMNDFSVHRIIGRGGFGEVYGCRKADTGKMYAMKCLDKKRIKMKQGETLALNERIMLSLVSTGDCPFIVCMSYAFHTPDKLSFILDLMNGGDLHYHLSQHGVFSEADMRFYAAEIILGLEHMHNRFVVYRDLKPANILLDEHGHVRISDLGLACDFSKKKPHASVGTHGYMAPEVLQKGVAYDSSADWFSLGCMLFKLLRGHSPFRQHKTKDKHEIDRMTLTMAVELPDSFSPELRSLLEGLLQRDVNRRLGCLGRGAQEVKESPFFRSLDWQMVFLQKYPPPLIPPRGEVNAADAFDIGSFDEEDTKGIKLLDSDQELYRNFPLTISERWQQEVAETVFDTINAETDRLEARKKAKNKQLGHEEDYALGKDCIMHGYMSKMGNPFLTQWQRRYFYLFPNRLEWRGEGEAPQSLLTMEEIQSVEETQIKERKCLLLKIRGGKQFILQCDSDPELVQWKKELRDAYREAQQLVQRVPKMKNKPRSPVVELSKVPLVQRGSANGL

[14] = target: Beta-2 adrenergic receptor (Homo sapiens) (UniProt P07550); assay: agonist-induced loss of surface beta2AR – cell-based, FAP fluorogen, flow cytometry, validation set, pilot screen (AID 504459;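 active = percent response above 42, roughly 3 SD of non-fluorescent test compounds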;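 note: agonist-driven loss of surface beta2AR via internalization measured by FAP dye flow cytometry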); conditions: Am2.2-beta2AR cells, at 10 µM, stronger effect = higher value
Sequence of Beta-2 adrenergic receptor (Homo sapiens) (P07550 whole entry, looked up): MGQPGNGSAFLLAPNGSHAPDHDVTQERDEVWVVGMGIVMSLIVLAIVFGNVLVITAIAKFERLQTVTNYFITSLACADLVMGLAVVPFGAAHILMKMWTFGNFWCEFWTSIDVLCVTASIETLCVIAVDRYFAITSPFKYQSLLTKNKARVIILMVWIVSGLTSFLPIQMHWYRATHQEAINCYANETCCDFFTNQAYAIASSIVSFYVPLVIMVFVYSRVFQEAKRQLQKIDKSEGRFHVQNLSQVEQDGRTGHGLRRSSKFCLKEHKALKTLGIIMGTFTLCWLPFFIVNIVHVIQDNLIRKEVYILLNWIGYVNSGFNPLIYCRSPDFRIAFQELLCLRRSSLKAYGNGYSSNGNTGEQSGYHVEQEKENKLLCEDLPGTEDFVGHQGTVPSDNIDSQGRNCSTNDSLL

[15] = target: AP-2 complex subunit beta (Homo sapiens) (UniProt P63010); assay: beta-arrestin/AP2 interaction blockers – biochemical, validation set, GST-AP2 beads, flow cytometry, pilot screen (AID 504541;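 active = inhibition above 54%, about 3 SD of non-fluorescent compounds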;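 note: AP2 carries R879A mutation and is captured from E. coli lysate; bead-bound FITC arrestin peptide fluorescence measuring arrestin peptide binding to AP2; 0% = DMSO wells and 100% = excess unlabeled arrestin peptide control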); conditions: FITC arrestin peptide, at 10 µM, stronger effect = higher value, AP2 beta2 appendage fragment, R879A mutant
Sequence of AP-2 complex subunit beta (Homo sapiens) (P63010 whole entry, looked up, the tested form may be a part, one chain of several): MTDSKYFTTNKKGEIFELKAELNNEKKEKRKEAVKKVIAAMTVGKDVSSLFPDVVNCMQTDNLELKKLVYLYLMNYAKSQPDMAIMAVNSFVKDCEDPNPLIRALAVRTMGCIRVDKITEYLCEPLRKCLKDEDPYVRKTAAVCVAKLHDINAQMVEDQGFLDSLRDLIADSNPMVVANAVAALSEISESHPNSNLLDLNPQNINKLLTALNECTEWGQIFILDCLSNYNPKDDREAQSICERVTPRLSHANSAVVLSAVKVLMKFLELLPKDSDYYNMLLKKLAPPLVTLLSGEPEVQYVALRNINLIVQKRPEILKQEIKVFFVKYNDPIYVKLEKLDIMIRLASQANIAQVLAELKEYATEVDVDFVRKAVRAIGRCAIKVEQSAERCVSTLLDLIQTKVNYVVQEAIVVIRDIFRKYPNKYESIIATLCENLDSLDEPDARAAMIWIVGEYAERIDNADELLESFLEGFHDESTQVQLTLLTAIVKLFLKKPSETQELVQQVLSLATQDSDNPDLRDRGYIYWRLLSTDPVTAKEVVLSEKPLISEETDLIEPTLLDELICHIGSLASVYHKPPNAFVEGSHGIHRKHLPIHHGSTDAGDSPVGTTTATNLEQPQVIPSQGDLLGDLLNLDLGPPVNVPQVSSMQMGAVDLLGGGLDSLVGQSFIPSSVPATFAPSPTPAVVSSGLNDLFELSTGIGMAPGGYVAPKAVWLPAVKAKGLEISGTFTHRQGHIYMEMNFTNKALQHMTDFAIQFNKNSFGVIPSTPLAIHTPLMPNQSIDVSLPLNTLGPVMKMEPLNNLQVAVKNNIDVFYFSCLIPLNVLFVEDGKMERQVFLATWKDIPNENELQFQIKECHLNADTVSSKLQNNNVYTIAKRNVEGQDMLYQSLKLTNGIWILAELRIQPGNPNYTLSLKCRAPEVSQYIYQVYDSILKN

[16] = cytosolic pH regulators acting via V-ATPase – S. cerevisiae, pHLuorin, HTS validation (AID 504600; in the data active = response above about 15%;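 note: plate controls were DMSO for no effect and reference compound for full effect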); conditions: V-ATPase proton transport, at 10 µM, stronger effect = higher value
[17] = test system: anti-desmoglein-3 scFv antibody binding to human DSG3; assay: blockers of pathogenic pemphigus antibody–desmoglein-3 binding – biochemical, validation compound set, bead-based, flow cytometry, pilot screen (AID 588368;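 active = binding below the plate cutoff, the plate median minus 3 SD, with a reading above zero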;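 note: signal is the median channel fluorescence of bead-bound GFP antibody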); conditions: Protein G beads, DSG3-Fc, scFv-GFP binding, at 10 µM, stronger effect = lower value
[18] = Nile Red efflux blockade in pump-expressing yeast – validation compound set, multiplex, phenotypic, pilot screen (AID 588506;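 active = efflux inhibition above 0.42, the validation set average plus 4 SD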;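 note: Nile Red retained in cells so higher fluorescence means more efflux inhibition; 0 = negative control wells and 1 = enniatin B 25 µM full block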); conditions: S. cerevisiae pump-expressing triplex, Nile Red efflux flow cytometry; at 10 µM; stronger effect = higher value; the pumps come from Candida albicans
[19] = target: ATP-binding cassette sub-family B member 6 (Homo sapiens) (UniProt Q9NP58); assay: blockers of ABCB6-driven porphyrin uptake – K562-ABCB6 cells, flow cytometry, validation set, pilot screen (AID 588550); conditions: K562-ABCB6 porphyrin accumulation, 1 h, at 10 µM, stronger effect = higher value;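 note: 0% = DMSO wells and 100% = benzethonium chloride 70 µM positive control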
Sequence of ATP-binding cassette sub-family B member 6 (Homo sapiens) (Q9NP58 whole entry, looked up): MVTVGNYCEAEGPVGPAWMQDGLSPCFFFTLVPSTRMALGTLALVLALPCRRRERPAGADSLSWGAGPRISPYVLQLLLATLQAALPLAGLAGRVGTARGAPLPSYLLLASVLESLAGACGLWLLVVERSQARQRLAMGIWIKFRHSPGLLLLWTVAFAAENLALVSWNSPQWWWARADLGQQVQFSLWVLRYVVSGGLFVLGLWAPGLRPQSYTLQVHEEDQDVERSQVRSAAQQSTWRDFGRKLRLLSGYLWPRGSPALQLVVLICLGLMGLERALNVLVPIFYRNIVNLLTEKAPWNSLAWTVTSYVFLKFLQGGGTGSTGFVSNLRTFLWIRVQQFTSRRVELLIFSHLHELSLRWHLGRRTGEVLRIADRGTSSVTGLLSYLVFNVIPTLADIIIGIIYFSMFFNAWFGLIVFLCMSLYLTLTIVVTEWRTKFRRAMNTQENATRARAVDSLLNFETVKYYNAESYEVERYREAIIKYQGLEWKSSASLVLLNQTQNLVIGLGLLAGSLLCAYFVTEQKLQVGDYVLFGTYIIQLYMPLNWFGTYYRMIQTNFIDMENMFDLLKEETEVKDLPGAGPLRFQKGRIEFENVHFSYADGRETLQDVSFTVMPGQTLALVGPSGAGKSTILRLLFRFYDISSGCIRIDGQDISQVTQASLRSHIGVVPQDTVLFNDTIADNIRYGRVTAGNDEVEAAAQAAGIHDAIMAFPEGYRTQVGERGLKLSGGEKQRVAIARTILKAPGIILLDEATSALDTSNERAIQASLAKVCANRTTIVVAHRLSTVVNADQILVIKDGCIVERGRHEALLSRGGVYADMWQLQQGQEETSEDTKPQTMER

[20] = AML differentiation inducers, ER-HoxA9 marrow cells – cell-based, GFP/MAC1 double positive, flow cytometry, validation set, primary screen (AID 588685;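 active = differentiation response of at least 50%, scaled between solvent and reference control, from cells with both markers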;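 note: compound exposure lasts four days before antibody staining and flow analysis; 0% = DMSO wells and 100% = 5 µM fulvestrant positive control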); conditions: stronger effect = higher value, normalized: vehicle 0, fulvestrant 100
[21] = measured here: daughter cell gate
[22] = measured here: mother cell gate
[23] = measured here: daughter cell gate response
[24] = measured here: mother cell gate response

N=c1nc(N2CCCCC2)cc(N)n1O
99.7%: GFP response, % of DMSO [9, 22]
99.3%: GFP response relative to DMSO [7, 24]
inactive: percent of DMSO control GFP [1] 90.9% | percent response of DMSO control [3] 107% | GFP response vs DMSO [4] 86.4% | GFP response, % of DMSO [5] 90.1% | GFP response vs DMSO [6] 97.4% | GFP response relative to DMSO [7] 101% | GFP response vs DMSO [8] 98.3% | GFP response, % of DMSO [9] 99.7% | vesicle binding response [10] 117% | inhibition [11] 16.2% | superoxide response (% of plate) [12] 89.4% | aptamer binding inhibition [13] 2% | response [14] -8.64% | inhibition [15] 33.9% | response [16] -5.96% | binding (% of control) [17] 98.5% | efflux inhibition (fraction of control) [18] 0.37 | differentiation response [20] 8.19%
101%: GFP response relative to DMSO [7, 23]
103%: GFP response, % of DMSO [9, 21]
active: GFP response vs DMSO [2] 143% | inhibition [19] 115%
97.4%: GFP response vs DMSO [6, 21] | GFP response vs DMSO [6, 22]
59.7%: double positive events [10]

COc1cc(/C=C/C(=O)CC(=O)/C=C/c2ccc(O)c(OC)c2)ccc1O
61.2%: double positive events [10]
active: percent response of DMSO control [3] 135%
inactive: percent of DMSO control GFP [1] 117% | GFP response vs DMSO [2] 114% | GFP response vs DMSO [4] 114% | GFP response, % of DMSO [5] 95.1% | GFP response vs DMSO [6] 105% | GFP response relative to DMSO [7] 93.8% | GFP response vs DMSO [8] 111% | GFP response, % of DMSO [9] 111% | vesicle binding response [10] 39.9% | aptamer binding inhibition [13] 6% | response [14] -195% | inhibition [15] 14.9% | response [16] -4.77% | binding (% of control) [17] 129% | efflux inhibition (fraction of control) [18] 0.24 | inhibition [19] -398% | differentiation response [20] 18.8%

O=c1[nH]cc(F)c(=O)[nH]1
89.8%: GFP response, % of DMSO [9, 22]
85.4%: GFP response vs DMSO [6, 22]
93%: GFP response relative to DMSO [7, 24]
active: percent response of DMSO control [3] 127%
88.8%: GFP response relative to DMSO [7, 23]
inactive: percent of DMSO control GFP [1] 90.9% | GFP response vs DMSO [2] 119% | GFP response vs DMSO [4] 77% | GFP response, % of DMSO [5] 104% | GFP response vs DMSO [6] 83.5% | GFP response relative to DMSO [7] 90% | GFP response vs DMSO [8] 101% | GFP response, % of DMSO [9] 88.5% | vesicle binding response [10] 223% | inhibition [11] -45% | superoxide response (% of plate) [12] 100% | aptamer binding inhibition [13] -3% | response [14] -17.5% | inhibition [15] -8.2% | response [16] 1.44% | binding (% of control) [17] 104% | efflux inhibition (fraction of control) [18] -0.06 | inhibition [19] 9% | differentiation response [20] -5.73%
82.3%: GFP response vs DMSO [6, 21]
52.4%: double positive events [10]
87.3%: GFP response, % of DMSO [9, 21]

C1COC(NC(C2CC2)C2CC2)=N1
active: GFP response vs DMSO [2] 148%
inactive: percent of DMSO control GFP [1] 89.3% | percent response of DMSO control [3] 110% | GFP response vs DMSO [4] 85.3% | GFP response, % of DMSO [5] 94.5% | GFP response vs DMSO [6] 96% | GFP response relative to DMSO [7] 95.4% | GFP response vs DMSO [8] 96.2% | GFP response, % of DMSO [9] 98.3% | vesicle binding response [10] 227% | inhibition [11] 17.1% | superoxide response (% of plate) [12] 96.6% | aptamer binding inhibition [13] 3% | response [14] 3.85% | inhibition [15] 11.9% | response [16] 9.25% | binding (% of control) [17] 98.3% | efflux inhibition (fraction of control) [18] 0.23 | inhibition [19] 6% | differentiation response [20] 0.82%
97.3%: GFP response, % of DMSO [9, 22]
97.6%: GFP response vs DMSO [6, 22]
96%: GFP response relative to DMSO [7, 23]
64.4%: double positive events [10]
97.1%: GFP response vs DMSO [6, 21]
95.1%: GFP response relative to DMSO [7, 24]
101%: GFP response, % of DMSO [9, 21]
